# Results reported in PubChem BioAssay AID1159580 (chemical genetic matrix, 2015).
# Hit rate of the full screen: of about 5,500 compounds, about 2,000 (36%) were called active. About 18% were inconclusive and are not listed. The list shows a part of the results. A number with no mark means an inactive call. Rule as the data show it: active = normalized growth mostly below about 0.91 (no sharp cut-off); inconclusive = no clear call, values can overlap the other calls; inactive = mostly above about 0.92.
# Experiment: chemical genetic growth profiling, strain panel (AID 1159580);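 also: tested at 20 µM; growth read once vehicle control cultures reached saturation at 30 °C; 1 = growth at the plate median or of vehicle wells; lower values mean less growth of the strain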
# Details: S. cerevisiae deletion strains, growth OD
# [1] = locus YAR019C, strain CDC15, active compounds read low
# [2] = locus YBL105C, strain PKC1, active compounds read low
# [3] = locus YBR135W, strain CKS1, active compounds read low
# [4] = locus YBR136W, strain MEC1, active compounds read low
# [5] = locus YBR160W, strain CDC28, active compounds read low
# [6] = locus YDL017W, strain CDC7, active compounds read low
# [7] = locus YDL028C, strain MPS1, active compounds read low
# [8] = locus YDL101C, strain DUN1, active compounds read low
# [9] = locus YDL108W, strain KIN28, active compounds read low
# [10] = locus YDL132W, strain cdc53, active compounds read low
# [11] = locus YDL214C, strain PRR2, active compounds read low
# [12] = locus YDR052C, strain DBF4, active compounds read low
# [13] = locus YDR054C, strain cdc34, active compounds read low
# [14] = locus YDR226W, strain ADK1, active compounds read low
# [15] = locus YDR477W, strain SNF1, active compounds read low
# [16] = locus YER123W, strain YCK3, active compounds read low
# [17] = locus YER133W, strain GLC7, active compounds read low
# [18] = locus YFL009W, strain cdc4, active compounds read low
# [19] = locus YFL029C, strain CAK1, active compounds read low
# [20] = locus YFR003C, strain YPI1, active compounds read low
# [21] = locus YFR019W, strain FAB1, active compounds read low
# [22] = locus YFR028C, strain CDC14, active compounds read low
# [23] = locus YGR040W, strain KSS1, active compounds read low
# [24] = locus YGR052W, strain FMP48, active compounds read low
# [25] = locus YGR092W, strain DBF2, active compounds read low
# [26] = locus YHR030C, strain SLT2, active compounds read low
# [27] = locus YHR079C, strain IRE1, active compounds read low
# [28] = locus YHR082C, strain KSP1, active compounds read low
# [29] = locus YHR205W, strain SCH9, active compounds read low
# [30] = locus YIL147C, strain SLN1, active compounds read low
# [31] = locus YJL095W, strain BCK1, active compounds read low
# [32] = locus YJL128C, strain PBS2, active compounds read low
# [33] = locus YJL157C, strain FAR1, active compounds read low
# [34] = locus YJR016C, strain ILV3, active compounds read low
# [35] = locus YJR066W, strain TOR1 (second series), active compounds read low
# [36] = locus YJR066W, strain TOR1, active compounds read low
# [37] = locus YKL048C, strain ELM1, active compounds read low
# [38] = locus YKL067W, strain YNK1, active compounds read low
# [39] = locus YKL101W, strain HSL1, active compounds read low
# [40] = locus YKL193C, strain SDS22, active compounds read low
# [41] = locus YKL203C, strain TOR2, active compounds read low
# [42] = locus YLR113W, strain HOG1, active compounds read low
# [43] = locus YLR133W, strain CKI1, active compounds read low
# [44] = locus YLR403W, strain SFP1, active compounds read low
# [45] = locus YML070W, strain DAK1, active compounds read low
# [46] = locus YMR001C, strain CDC5, active compounds read low
# [47] = locus YMR205C, strain PFK2 (second series), active compounds read low
# [48] = locus YMR277W, strain FCP1, active compounds read low
# [49] = locus YNL006W, strain LST8, active compounds read low
# [50] = locus YNL020C, strain ARK1, active compounds read low
# [51] = locus YNL161W, strain CBK1, active compounds read low
# [52] = locus YNL183C, strain NPR1, active compounds read low
# [53] = locus YNL207W, strain RIO2, active compounds read low
# [54] = locus YNL222W, strain SSU72, active compounds read low
# [55] = locus YNL307C, strain MCK1 (second series), active compounds read low
# [56] = locus YOL078W, strain AVO1, active compounds read low
# [57] = locus YOL136C, strain PFK27, active compounds read low
# [58] = locus YOR061W, strain CKA2, active compounds read low
# [59] = locus YOR119C, strain RIO1, active compounds read low
# [60] = locus YOR231W, strain MKK1, active compounds read low
# [61] = locus YOR329C, strain SCD5, active compounds read low
# [62] = locus YPL031C, strain PHO85, active compounds read low
# [63] = locus YPL153C, strain RAD53, active compounds read low
# [64] = locus YPL204W, strain HRR25, active compounds read low
# [65] = locus YPL209C, strain IPL1, active compounds read low
# [66] = locus YPL256C, strain CLN2, active compounds read low
# [67] = locus YPR025C, strain CCL1, active compounds read low
# [68] = locus YPR106W, strain ISR1, active compounds read low
# [69] = locus YPR111W, strain DBF20, active compounds read low
# [70] = strain NNK1, active compounds read low
# [71] = strain TSCII, active compounds read low
# [72] = locus YGR078C, strain PAC10, active compounds read low
# [73] = locus YNL322C, strain KRE1, active compounds read low
compound,measurement,setting,value
N#CC1=C(N)C(C#N)(C#N)C2(CCCCC2)C2CCCC=C12 (centres undefined),normalized growth,[1],0.984
same,normalized growth,[2],0.982
same,normalized growth,[3],0.979
same,normalized growth,[4],0.982
same,normalized growth,[5],0.982
same,normalized growth,[6],0.98
same,normalized growth,[7],0.985
same,normalized growth,[8],0.983
same,normalized growth,[9],0.988
same,normalized growth,[10],0.98
same,normalized growth,[11],0.993
same,normalized growth,[12],0.977
same,normalized growth,[13],0.973
same,normalized growth,[14],0.983
same,normalized growth,[15],0.982
same,normalized growth,[16],0.984
same,normalized growth,[17],0.978
same,normalized growth,[18],0.978
same,normalized growth,[19],0.973
same,normalized growth,[20],0.985
same,normalized growth,[21],0.985
same,normalized growth,[22],0.985
same,normalized growth,[23],0.971
same,normalized growth,[24],1.05
same,normalized growth,[25],0.958
same,normalized growth,[26],0.972
same,normalized growth,[27],0.989
same,normalized growth,[28],0.975
same,normalized growth,[29],0.953
same,normalized growth,[30],0.985
same,normalized growth,[31],0.951
same,normalized growth,[32],0.961
same,normalized growth,[33],0.991
same,normalized growth,[34],0.989
same,normalized growth,[35],0.969
same,normalized growth,[36],0.968
same,normalized growth,[37],0.985
same,normalized growth,[38],1
same,normalized growth,[39],0.98
same,normalized growth,[40],0.981
same,normalized growth,[41],1.02
same,normalized growth,[42],0.959
same,normalized growth,[43],1
same,normalized growth,[44],0.979
same,normalized growth,[45],0.989
same,normalized growth,[46],0.98
same,normalized growth,[47],1
same,normalized growth,[48],0.985
same,normalized growth,[49],0.99
same,normalized growth,[50],0.998
same,normalized growth,[51],0.979
same,normalized growth,[52],0.963
same,normalized growth,[53],0.971
same,normalized growth,[54],0.982
same,normalized growth,[55],0.995
same,normalized growth,[56],0.979
same,normalized growth,[57],0.99
same,normalized growth,[58],1
same,normalized growth,[59],0.995
same,normalized growth,[60],0.973
same,normalized growth,[61],0.979
same,normalized growth,[62],0.978
same,normalized growth,[63],0.96
same,normalized growth,[64],0.971
same,normalized growth,[65],0.988
same,normalized growth,[66],0.965
same,normalized growth,[67],0.98
same,normalized growth,[68],0.986
same,normalized growth,[69],0.987
same,normalized growth,[70],0.985
same,normalized growth,[71],0.979
COc1cc(N=Cc2ccc3c(c2)OCO3)c(OC)cc1Cl,normalized growth,"locus YAL013W, strain DEP1, active compounds read low",1.01
same,normalized growth,"locus YBR229C, strain ROT2, active compounds read low",1.01
same,normalized growth,"locus YCL061C, strain MRC1, active compounds read low",1
same,normalized growth,[8],0.984
same,normalized growth,"locus YDR150W, strain NUM1, active compounds read low",0.91
same,normalized growth,"locus YEL061C, strain CIN8, active compounds read low",1.04
same,normalized growth,[72],0.994
same,normalized growth,"locus YGR229C, strain SMI1, active compounds read low",1.01
same,normalized growth,[26],0.982
same,normalized growth,"locus YHR087W, strain rtc3, active compounds read low",0.989
same,normalized growth,"locus YJR043C, strain POL32, active compounds read low",1
same,normalized growth,"locus YJR075W, strain HOC1, active compounds read low",0.983
same,normalized growth,"locus YLR039C, strain RIC1, active compounds read low",0.97
same,normalized growth,"locus YLR058C, strain SHM2 (second series), active compounds read low",1
same,normalized growth,"locus YLR085C, strain ARP6, active compounds read low",1.04
same,normalized growth,"locus YLR262C, strain YPT6, active compounds read low",0.99
same,normalized growth,"locus YML094W, strain GIM5, active compounds read low",1.02
same,normalized growth,"locus YMR219W, strain ESC1, active compounds read low",0.991
same,normalized growth,"locus YMR263W, strain SAP30, active compounds read low",0.939
same,normalized growth,"locus YMR307W, strain GAS1, active compounds read low",1.05
same,normalized growth,"locus YNL128W, strain TEP1, active compounds read low",1.01
same,normalized growth,"locus YNL153C, strain GIM3, active compounds read low",0.988
same,normalized growth,"locus YNL298W, strain CLA4 (second series), active compounds read low",1.01
same,normalized growth,[73],1
same,normalized growth,"locus YNR030W, strain Alg12, active compounds read low",1.01
same,normalized growth,"locus YPL055C, strain LGE1, active compounds read low",0.998
same,normalized growth,"locus YPL241C, strain CIN2, active compounds read low",1.02
same,normalized growth,"locus YPR135W, strain CTF4, active compounds read low",0.973
CCN(CC)CCCCCCCCOC(=O)c1cc(OC)c(OC)c(OC)c1,normalized growth,"locus YAL040C, strain CLN3, active compounds read low",1.01
same,normalized growth,"locus YDR363W, strain ESC2, active compounds read low",1.01
same,normalized growth,"locus YER002W, strain NOP16, active compounds read low",0.999
same,normalized growth,[72],1.01
same,normalized growth,"locus YNL175C, strain NOP13, active compounds read low",1.01
same,normalized growth,"locus YNL197C, strain WHI3, active compounds read low",1.02
same,normalized growth,"locus YNL224C, strain SQS1, active compounds read low",0.985
same,normalized growth,[73],0.992
same,normalized growth,"locus YOR083W, strain WHI5 (second series), active compounds read low",1.03
COc1cc(N=Cc2cc(Cl)cc(Cl)c2OC(=O)c2cc(OC)c(OC)c(OC)c2)c(OC)cc1Cl,normalized growth,[1],0.965
same,normalized growth,[2],0.977
same,normalized growth,[3],0.969
same,normalized growth,[4],0.974
same,normalized growth,[5],0.968
same,normalized growth,[6],0.981
same,normalized growth,[7],0.959
same,normalized growth,[8],0.962
same,normalized growth,[9],0.945
same,normalized growth,[10],0.966
same,normalized growth,[11],0.369 (active)
same,normalized growth,[12],0.989
same,normalized growth,[13],0.98
same,normalized growth,[14],0.947
same,normalized growth,[15],0.31 (active)
same,normalized growth,[16],0.212 (active)
same,normalized growth,[17],0.398 (active)
same,normalized growth,[18],0.956
same,normalized growth,[19],0.971
same,normalized growth,[20],0.975
same,normalized growth,[21],0.34 (active)
same,normalized growth,[22],0.962
same,normalized growth,[23],0.381 (active)
same,normalized growth,[24],0.235 (active)
same,normalized growth,[25],0.183 (active)
same,normalized growth,[26],0.145 (active)
same,normalized growth,[27],0.161 (active)
same,normalized growth,[28],0.176 (active)
same,normalized growth,[29],0.202 (active)
same,normalized growth,[30],0.977
same,normalized growth,[31],0.177 (active)
same,normalized growth,[32],0.937
same,normalized growth,[33],0.32 (active)
same,normalized growth,[34],0.987
same,normalized growth,[35],0.463 (active)
same,normalized growth,[36],0.148 (active)
same,normalized growth,[37],0.458 (active)
same,normalized growth,[38],0.392 (active)
same,normalized growth,[39],0.346 (active)
same,normalized growth,[40],0.972
same,normalized growth,[41],0.345 (active)
same,normalized growth,[42],0.243 (active)
same,normalized growth,[43],0.354 (active)
same,normalized growth,[44],0.244 (active)
same,normalized growth,[45],0.317 (active)
same,normalized growth,[46],0.963
same,normalized growth,[47],0.421 (active)
same,normalized growth,[48],0.954
same,normalized growth,[49],0.982
same,normalized growth,[50],0.335 (active)
same,normalized growth,[51],0.98
same,normalized growth,[52],0.235 (active)
same,normalized growth,[53],0.977
same,normalized growth,[54],0.958
same,normalized growth,[55],0.238 (active)
same,normalized growth,[56],0.969
same,normalized growth,[57],0.273 (active)
same,normalized growth,[58],0.346 (active)
same,normalized growth,[59],0.307 (active)
same,normalized growth,[60],0.207 (active)
same,normalized growth,[61],0.981
same,normalized growth,[62],0.292 (active)
same,normalized growth,[63],0.279 (active)
same,normalized growth,[64],0.312 (active)
same,normalized growth,[65],0.977
same,normalized growth,[66],0.215 (active)
same,normalized growth,[67],0.974
same,normalized growth,[68],0.962
same,normalized growth,[69],0.943
same,normalized growth,[70],0.98
same,normalized growth,[71],0.96
